Among the data in the supplement of paper PMC6609913 are normalised cell viability values, retold here.

Counter-ions that a name gives are not always drawn. ± gives the standard deviation of the averaged measurements. The full ranking holds about 1,300 compounds; the median of “normalised cell viability” is about 1, and the lowest 2% start at about 0.14. Many of the other results were omitted from the sample, so the lowest values are more common in it than they were.

The assay deals with V-C8 (BRCA2-deficient hamster cells). Put plainly: normalised cell viability (fraction of plate median); higher = more viable cells (less toxic). Particulars: 5 µM. The procedure, abridged: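 BRCA2-deficient hamster V-C8 cells and BRCA2-restored V-C8 cells were plated in 96-well plates, and library drugs were added 24 h later at 5 μM in 100 μl medium. Exposure lasted 3 days in screen 1 and 6 days in screen 2, next to solvent-only wells. Viability was then read by resazurin assay, median-plate normalised and averaged across triplicate wells.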

Take `CN1C[C@H](CNC(=O)OCc2ccccc2)C[C@@H]2c3cccc4c3c(cn4C)C[C@H]21` [Metergoline]: the normalised cell viability (treatment time: 3 days) was determined as 0.1447 ± 0.00066 and the normalised cell viability (treatment time: 6 days) worked out at 0.133 ± 0.017.

For `COc1ccc(CN2CCNCC2)c(OC)c1OC` [Trimetazidine dihydrochloride], the normalised cell viability (treatment time: 3 days) came to 1.05 ± 0.06 and the normalised cell viability (treatment time: 6 days) turned out to be 1.06 ± 0.023.

Take `CCCCCC[C@H]1C(=O)O[C@H](C)[C@H](NC(=O)c2cccc(NC=O)c2O)C(=O)O[C@@H](C)[C@@H]1OC(=O)CC(C)C` [Antimycin A]: the normalised cell viability (treatment time: 3 days) was found to be 0.152 ± 0.0026 and the normalised cell viability (treatment time: 6 days) stood at 0.12 ± 0.011.

With `C[N+]1([O-])[C@@H]2C[C@@H](OC(=O)[C@H](CO)c3ccccc3)C[C@H]1[C@@H]1O[C@@H]12` (stereo not given in full) [Scopolamin-N-oxide hydrobromide], the normalised cell viability is, setting by setting: (treatment time: 3 days) 0.997 ± 0.074; (treatment time: 6 days) 0.945 ± 0.092.

On to `C(#CCN1CCCC1)CN1CCCC1` [Tremorine dihydrochloride], for which the normalised cell viability runs as follows: (treatment time: 3 days) 1.09 ± 0.065; (treatment time: 6 days) 1.08 ± 0.06.

`CC(C)(C)NCC(O)c1ccccc1Cl` (stereo not given) [Tulobuterol] had a normalised cell viability (treatment time: 3 days) of 1.07 ± 0.015 and a normalised cell viability (treatment time: 6 days) of 1.05 ± 0.086.

As to `C=C(C)[C@@H]1[C@H]2OC(=O)[C@@H]1[C@]1(O)C[C@H]3O[C@]34C(=O)O[C@H]2[C@]14C` [Picrotoxinin], the normalised cell viability came to 1.007 ± 0.0066 (treatment time: 3 days) and 1.11 ± 0.061 (treatment time: 6 days).

Consider `Oc1cc(Cl)ccc1Oc1ccc(Cl)cc1Cl` [Triclosan], for which the normalised cell viability turned out to be 0.974 ± 0.022 (treatment time: 3 days) and 1 ± 0.02 (treatment time: 6 days).

For `CCC(C)C1O[C@]2(C=C[C@@H]1C)C[C@@H]1CC(C/C=C(\C)[C@@H](OC3C[C@H](OC)[C@@H](OC4C[C@H](OC)[C@@H](O)[C@H](C)O4)[C@H](C)O3)[C@@H](C)/C=C/C=C3\COC4[C@H](O)C(C)=CC(C(=O)O1)[C@]34O)O2` (stereo not given in full) [Avermectin B1a], the normalised cell viability (treatment time: 3 days) came to 0.486 ± 0.016 and the normalised cell viability (treatment time: 6 days) amounted to 0.475 ± 0.052.

In the case of `CN1CCN(C(=O)OC2c3nccnc3C(=O)N2c2ccc(Cl)cn2)CC1` (stereo not given) [Zopiclone], the normalised cell viability amounted to 1.11 ± 0.05 (treatment time: 3 days) and 1.04 ± 0.061 (treatment time: 6 days).

On to `C[C@]12CC[C@@H]3c4ccc(OC(=O)N(CCCl)CCCl)cc4CC[C@H]3[C@@H]1CC[C@@H]2O` [Estramustine], for which the normalised cell viability runs as follows: (treatment time: 3 days) 0.175 ± 0.019; (treatment time: 6 days) 0.213 ± 0.013.

As to `CC[C@@]1([C@@H]2O[C@@H]([C@H]3O[C@@](O)(CO)[C@H](C)C[C@@H]3C)C[C@@H]2C)CC[C@H]([C@]2(C)CC[C@]3(C[C@H](O)[C@@H](C)[C@@H]([C@@H](C)[C@@H](OC)[C@H](C)C(=O)O)O3)O2)O1` [Monensin sodium salt], the normalised cell viability runs as follows: (treatment time: 3 days) 0.156 ± 0.0082; (treatment time: 6 days) 0.128 ± 0.0063.

Compound `C[C@]12CCC(=O)C=C1CC[C@@H]1[C@@H]2C(=O)C[C@]2(C)C(=O)CC[C@@H]12` [Adrenosterone] showed a normalised cell viability (treatment time: 3 days) of 1.19 ± 0.085 and a normalised cell viability (treatment time: 6 days) of 1.11 ± 0.017.

Consider `CC[C@@]1(O)C(=O)OCc2c1cc1n(c2=O)Cc2cc3ccccc3nc2-1` [Camptothecine (S,+)], for which the normalised cell viability by setting is: (treatment time: 3 days) 0.148 ± 0.0039; (treatment time: 6 days) 0.109 ± 0.008.

For `CN[C@@H]1[C@@H](O)[C@@H](O[C@@H]2[C@@H](O)[C@H](O[C@H]3O[C@H](CN)CC[C@H]3N)[C@@H](N)C[C@H]2N)OC[C@]1(C)O.CN[C@@H]1[C@@H](O)[C@@H](O[C@@H]2[C@@H](O)[C@H](O[C@H]3O[C@H]([C@@H](C)N)CC[C@H]3N)[C@@H](N)C[C@H]2N)OC[C@]1(C)O.CN[C@@H]1[C@@H](O)[C@@H](O[C@@H]2[C@@H](O)[C@H](O[C@H]3O[C@H]([C@@H](C)NC)CC[C@H]3N)[C@@H](N)C[C@H]2N)OC[C@]1(C)O` [Gentamicine sulfate], the normalised cell viability by setting is: (treatment time: 3 days) 0.961 ± 0.029; (treatment time: 6 days) 0.955 ± 0.039.

`C[C@H](N)[C@H](O)c1ccc(O)c(O)c1` [Levonordefrin]: the normalised cell viability is, setting by setting: (treatment time: 3 days) 1.05 ± 0.05; (treatment time: 6 days) 1.02 ± 0.028.

Consider `COc1cc([C@@H]2c3cc4c(cc3[C@H](O)[C@H]3COC(=O)[C@H]23)OCO4)cc(OC)c1OC` [Podophyllotoxin], for which the normalised cell viability reads like this: (treatment time: 3 days) 0.126 ± 0.01; (treatment time: 6 days) 0.143 ± 0.0037.

In turn, `CCN[C@@H](C)Cc1cccc(C(F)(F)F)c1` [Dexfenfluramine hydrochloride] yielded a normalised cell viability (treatment time: 3 days) of 0.908 ± 0.092 and a normalised cell viability (treatment time: 6 days) of 1.02 ± 0.074.

In the case of `C[N+]1(C)[C@@H]2CC[C@H]1C[C@@H](OC(=O)C(CO)c1ccccc1)C2` (stereo not given in full) [Methylatropine nitrate], the normalised cell viability by setting is: (treatment time: 3 days) 1.11 ± 0.021; (treatment time: 6 days) 1.15 ± 0.091.

In the case of `S=C(NC1CCCCC1)N1CCC(c2cnc[nH]2)CC1` [Thioperamide maleate], the normalised cell viability is 1 ± 0.018 (treatment time: 3 days) and 1.02 ± 0.014 (treatment time: 6 days).

Turning to `C[N+]1(C)CCCC(OC(=O)C(O)(c2ccccc2)c2ccccc2)C1` (stereo not given) [Mepenzolate bromide], the normalised cell viability turned out to be 0.974 ± 0.054 (treatment time: 3 days) and 1.08 ± 0.059 (treatment time: 6 days).

Consider `COc1ccc(CCN2CCC(Nc3nc4ccccc4n3Cc3ccc(F)cc3)CC2)cc1` [Astemizole], for which the normalised cell viability was found to be 0.13 ± 0.0054 (treatment time: 3 days) and 0.099 ± 0.003 (treatment time: 6 days).

In the case of `CCC1(C)CC(=O)NC(=O)C1` [Bemegride], the normalised cell viability by setting is: (treatment time: 3 days) 0.925 ± 0.075; (treatment time: 6 days) 1.06 ± 0.055.

`C[C@]12Cc3c[nH]nc3C[C@@H]1CC[C@@H]1[C@@H]2CC[C@@]2(C)[C@H]1CC[C@]2(C)O` [Stanozolol]: the normalised cell viability was determined as 1.07 ± 0.064 (treatment time: 3 days) and 1.06 ± 0.036 (treatment time: 6 days).

Take `CN1C[C@H](C(=O)N[C@]2(C)O[C@@]3(O)[C@@H]4CCCN4C(=O)[C@H](Cc4ccccc4)N3C2=O)C[C@@H]2c3cccc4[nH]cc(c34)C[C@H]21` [Dihydroergotamine tartrate]: the normalised cell viability (treatment time: 3 days) worked out at 1.06 ± 0.024 and the normalised cell viability (treatment time: 6 days) was determined as 1.02 ± 0.12.

On to `C[C@]12CC[C@H]3[C@@H](CCC4=CC(=O)CC[C@@H]43)[C@@H]1CC[C@@H]2O` [Nandrolone], for which the normalised cell viability is 0.993 ± 0.11 (treatment time: 3 days) and 1.02 ± 0.028 (treatment time: 6 days).

As for `C=CCC1(CC(C)C)C(=O)NC(=O)NC1=O` [Butalbital], the normalised cell viability by setting is: (treatment time: 3 days) 1.1 ± 0.031; (treatment time: 6 days) 1.079 ± 0.0048.

Take `NC(=O)OCCCc1ccccc1` [Phenprobamate]: the normalised cell viability stood at 1.14 ± 0.049 (treatment time: 3 days) and 1.08 ± 0.15 (treatment time: 6 days).

Regarding `C[N+](C)(C)CCCCCCCCCC[N+](C)(C)C` [Decamethonium bromide], the normalised cell viability is 1.18 ± 0.34 (treatment time: 3 days) and 1.019 ± 0.0077 (treatment time: 6 days).

As for `CCN(C(C)=O)c1cccc(-c2ccnc3c(C#N)cnn23)c1` [Zaleplon], the normalised cell viability is 1.13 ± 0.075 (treatment time: 3 days) and 0.981 ± 0.063 (treatment time: 6 days).

`C[C@]12C[C@H]3S[C@H]3C[C@@H]1CC[C@@H]1[C@@H]2CC[C@]2(C)[C@@H](O)CC[C@@H]12` [Epitiostanol]: the normalised cell viability (treatment time: 3 days) was found to be 1.04 ± 0.012 and the normalised cell viability (treatment time: 6 days) was 1.033 ± 0.01.

`C[C@@H]1O[C@@H](O[C@@H]2C=C3CC[C@@H]4[C@H](CC[C@]5(C)[C@@H](c6ccc(=O)oc6)CC[C@]45O)[C@@]3(C)CC2)[C@H](O)[C@H](O)[C@H]1O` [Proscillaridin A] showed a normalised cell viability (treatment time: 3 days) of 0.945 ± 0.013 and a normalised cell viability (treatment time: 6 days) of 0.908 ± 0.11.

`NCC(O)c1ccc(O)cc1` (racemic) [(+,-)-Octopamine hydrochloride]: the normalised cell viability (treatment time: 3 days) was 1.02 ± 0.083 and the normalised cell viability (treatment time: 6 days) is 1.1 ± 0.083.

The compound `Fc1ccc(C(OCCN2CCN(CCCc3ccccc3)CC2)c2ccc(F)cc2)cc1` showed a normalised cell viability (treatment time: 3 days) of 0.159 ± 0.0052 and a normalised cell viability (treatment time: 6 days) of 0.182 ± 0.012.

For `C[CH2][Hg][S]c1ccccc1C(=O)[O-].[Na+]` [Thimerosal], the normalised cell viability was determined as 0.0995 ± 0.0026 (treatment time: 3 days) and 0.126 ± 0.0061 (treatment time: 6 days).

Take `C[C@@H]1C[C@@H]([C@H](O)CC2CC(=O)NC(=O)C2)C(=O)[C@@H](C)C1` [Cycloheximide]: the normalised cell viability (treatment time: 3 days) amounted to 0.132 ± 0.0063 and the normalised cell viability (treatment time: 6 days) worked out at 0.142 ± 0.0068.

`CC1OC(OC2/C=C/C=C/C=C/C=C/CC/C=C/C=C/[C@H](C)[C@@H](O)[C@@H](C)[C@H](C)OC(=O)CC(O)CC(O)CC(O)CCC(O)C(O)C[C@]3(O)CC(O)C(C(=O)O)C(C2)O3)C(O)C(N)C1O` (stereo not given in full) [Nystatine] had a normalised cell viability (treatment time: 3 days) of 1.06 ± 0.055 and a normalised cell viability (treatment time: 6 days) of 0.905 ± 0.084.

As to `C=C1[C@@H]2CC[C@H]3[C@]4(C)C[C@H](O[C@@H]5O[C@H](CO)[C@@H](OS(=O)(=O)O)[C@H](OS(=O)(=O)O)[C@H]5OC(=O)CC(C)C)C[C@@H](C(=O)O)[C@H]4CC[C@]3(C2)[C@@H]1O` [Atractyloside potassium salt], the normalised cell viability is, setting by setting: (treatment time: 3 days) 1.05 ± 0.051; (treatment time: 6 days) 1.09 ± 0.079.

With `O=C(CCCN1CCC(n2c(=O)[nH]c3ccccc32)CC1)c1ccc(F)cc1` [Benperidol], the normalised cell viability was determined as 0.93 ± 0.029 (treatment time: 3 days) and 0.969 ± 0.083 (treatment time: 6 days).

`CO[C@]12C[C@@H](COC(=O)c3cncc(Br)c3)CN(C)[C@@H]1Cc1cn(C)c3cccc2c13` [Nicergoline] registered a normalised cell viability (treatment time: 3 days) of 0.886 ± 0.074 and a normalised cell viability (treatment time: 6 days) of 0.994 ± 0.033.
